In PubChem BioAssay AID602323 (The Scripps Research Institute Molecular Screening Center, 2012):
Unmarked numbers belong to inactive results. How the calls were made is not given here.

Test system: 80kDa SH
Test: serine hydrolase inhibition in mouse brain membranes, late-stage follow-up, selectivity assay for DAGLb inhibitor project, biochemical, gel-based competitive ABPP, fluorescence, set 2 (AID 602323)
Conditions: mouse brain membrane, at 1 µM, active compounds read high

In the case of `O=C(N1CCCCC1Cc1ccccc1)n1cc(-c2ccc(-c3ccccc3)cc2)nn1` (stereo unspecified), the inhibition is reported as 10%.
